Pol eta inh-1 – DNA polymerase eta (human) inhibition; recombinant Pol eta, fluorescent DNA replication assay; Potency, µM (titrated, usually from 114 µM), for inactives: top-dose activity change, negative = inhibition, most hits filed as inhibitors; hit rate 1.2% among 390,000; AID 588591; further: potency means the concentration at half of the fitted maximal effect; on the % scale 0 is the no-effect control and ±100 the full control effect
Target sequence (Q9Y253 whole entry, looked up): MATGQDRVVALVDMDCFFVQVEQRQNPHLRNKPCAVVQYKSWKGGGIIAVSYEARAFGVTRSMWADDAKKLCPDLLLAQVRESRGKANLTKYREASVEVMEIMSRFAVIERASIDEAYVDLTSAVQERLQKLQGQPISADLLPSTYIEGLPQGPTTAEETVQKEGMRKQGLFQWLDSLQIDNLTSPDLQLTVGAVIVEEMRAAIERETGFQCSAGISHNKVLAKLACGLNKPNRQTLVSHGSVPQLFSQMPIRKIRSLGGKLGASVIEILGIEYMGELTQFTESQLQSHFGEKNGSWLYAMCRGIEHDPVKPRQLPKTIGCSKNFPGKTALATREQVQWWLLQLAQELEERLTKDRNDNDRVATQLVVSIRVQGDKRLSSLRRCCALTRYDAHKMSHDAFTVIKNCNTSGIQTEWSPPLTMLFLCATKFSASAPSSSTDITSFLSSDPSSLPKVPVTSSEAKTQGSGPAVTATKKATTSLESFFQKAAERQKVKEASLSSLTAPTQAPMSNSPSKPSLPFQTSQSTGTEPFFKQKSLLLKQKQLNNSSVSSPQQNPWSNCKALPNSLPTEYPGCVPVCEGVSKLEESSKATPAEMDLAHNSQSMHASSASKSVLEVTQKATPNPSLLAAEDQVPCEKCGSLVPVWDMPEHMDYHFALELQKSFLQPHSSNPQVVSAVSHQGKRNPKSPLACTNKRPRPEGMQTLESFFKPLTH
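Pol eta at 10 nM preincubated with compounds 15 min at room temperature; reaction started with fluorescent substrate (50 nM final) and read kinetically at 0 and 10 min.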
PI5P4Ka inh – inhibitors of human PI5P4K alpha. PI5P4Kalpha enzyme, ADP-Glo luminescence, 60 min; active compounds read low. max response, %. hit rate 1.2% among 330,000; active means max response of -50% or lower; inconclusive means between -30% and -50%; inactive means -30% or higher; further: value at the top dose of about 77 µM; on the % scale 0 is the no-effect control and ±100 the full control effect
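ADP-Glo luminescence end-point after a 60 min room-temperature kinase reaction. PI5P4Kalpha and substrate in HEPES pH 7.4 buffer with EGTA, 0.1% CHAPS and 5% DMSO; ATP at 5 microM final.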
Pol iota inh – inhibitors of human DNA polymerase iota; hit rate 1% among 390,000; Pol iota fluorescent replication assay, 10 min; Potency, µM (top dose mostly 115 µM), without a hit: at the top dose activity, negative = inhibition, usual class: inhibitors; Q9UNA4; further: potency means the concentration at half of the fitted maximal effect
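Fluorescent replication assay read twice, at 0 min and 10 min after adding 50 nM (final) substrate. Enzyme (10 nM) and compounds were first incubated 15 min at room temperature; enzyme-free buffer wells were negative controls.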
Pol kappa inh-1 – inhibitors of human DNA polymerase kappa; Q9UBT6; purified Pol kappa, fluorescent DNA synthesis assay, 10 min; Potency, µM (highest dose often 107 µM), inactives show top-dose activity, negative = inhibition, hits mostly inhibitors; hit rate 0.53% among 400,000; AID 588579; further: potency means the concentration at half of the fitted maximal effect; on the % scale 0 is the no-effect control and ±100 the full control effect
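Enzyme at 10 nM met test compounds for 15 min at room temperature. Substrate addition (50 nM final) began the reaction, which was monitored by fluorescence at 0 and 10 min.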
WRN inhibitor – blocks human WRN helicase | hit rate 0.46% among 360,000 | Q14191 | WRN helicase unwinding, fluorescent forked duplex, kinetic | Potency, µM (series often up to 114 µM), without a hit: at the top dose activity change, negative = inhibition, actives largely listed as inhibitors | AID 651768; further: potency means the concentration at half of the fitted maximal effect; on the % scale 0 is the no-effect control and ±100 the full control effect; nearly all actives have a fitted effect of over 55% in size
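WRN at 20 nM final preincubated with compound 15 min at room temperature; reaction started with 100 nM fluorophore/quencher forked duplex oligonucleotide and 2 mM ATP final. Unwinding followed kinetically by red fluorescence (ex 525, em 598 nm).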
POLB inh – blocks human DNA polymerase beta activity; Potency, µM (titrated, usually from 114 µM), without a hit: top-dose activity change, negative = inhibition, actives largely listed as inhibitors; P06746; Pol beta primer extension/strand displacement, fluorescence kinetic; hit rate 1.3% among 340,000; further: potency means the concentration at half of the fitted maximal effect; on the % scale 0 is the no-effect control and ±100 the full control effect
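Homogeneous kinetic assay of primer extension and strand displacement by 10 nM Pol beta, preincubated 15 min at room temperature with compound before 50 nM substrate (final) was added. Read at 0 and 10 min; four-parameter Hill fit.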
PGK validate – validation of Trypanosoma brucei phosphoglycerate kinase inhibitors; shares compounds with Pol kappa inh-1; TbPGK coupled GAPDH assay, Kinase-Glo luminescence; Potency, µM (series often up to 57.5 µM), for the others: at the top dose activity change, negative = inhibition, hits mostly inhibitors; hit rate 79% among 500; AID 686980; further: potency means the concentration at half of the fitted maximal effect; on the % scale 0 is the no-effect control and ±100 the full control effect; nearly all actives have a fitted effect of over 65% in size
Pol iota confirm – Human Pol iota inhibitor confirmatory assay; hit rate 77% among 1,500; AID 720496; Potency, µM, hits mostly inhibitors; Pol iota primer extension, TAMRA/BHQ fluorescence; shares compounds with Pol kappa inh-1; further: potency means the concentration at half of the fitted maximal effect
Pol kappa inh-2 – Pol kappa (human) inhibition, cherry-pick confirmation. Potency, µM, usual class: inhibitors. hit rate 76% among 920. AID 720501. shares compounds with Pol eta inh-1. purified Pol-kappa, fluorescent strand-displacement substrate; further: potency means the concentration at half of the fitted maximal effect
Pol eta inh-2 – confirmation of human DNA polymerase eta inhibitors; shares compounds with Pol eta inh-1; Pol eta primer extension, TAMRA/BHQ fluorescence, 10 min; Potency, µM, usual class: inhibitors; hit rate 64% among 2,600; further: potency means the concentration at half of the fitted maximal effect
An asterisk follows results filed as active; [ ] = dose if it differs, or a comment. In the library only some 2.8% were active in any assay of this set; here they are far more common. Unless noted, the call rests on the fitted dose curve; in most records, active means well fitted curve in the direction sought with a large enough effect; inconclusive means small, poorly fitted or top-dose-only effect, or another doubt; inactive means no such curve, though single readings can be large; an effect the other way counts as inactive or inconclusive.

What do the screens show for `CC(C)(C)n1ncc2c(=O)n(Cc3c(Cl)ccc(Cl)c3Cl)cnc21`?
Pol iota inh: -24%; Pol kappa inh-1: 8%

Results for O=C(CN1C(=O)CCc2cc(S(=O)(=O)N3CCOCC3)ccc21)NCc1ccc(F)cc1 ?
Pol eta inh-1: -9%; Pol iota inh: 22%; Pol kappa inh-1: -8%[60.1 µM]; POLB inh: 80%

Results for O=C1NN(c2ccccc2)C(=O)/C1=C/c1ccc(Sc2cccc3ccccc23)o1 ?
Pol eta inh-1: 28µM*; PI5P4Ka inh: inconclusive; Pol iota inh: 11µM*; Pol kappa inh-1: inconclusive; WRN inhibitor: inconclusive; POLB inh: 20µM*; Pol iota confirm: 75*; Pol eta inh-2: 30*

Results for O=C(O)c1ccc(-n2ncc(Cl)c(Cl)c2=O)cc1 ?
Pol eta inh-1: 22µM*; PI5P4Ka inh: -15; WRN inhibitor: -10%[11.6 µM]; Pol kappa inh-2: 30*; Pol eta inh-2: 48*

Results for COc1cc2c(cc1[N+](=O)[O-])-c1ccc([N+](=O)[O-])cc1C2=NNC(N)=S ?
Pol eta inh-1: 10µM*; PI5P4Ka inh: -59*; WRN inhibitor: -26%; Pol kappa inh-2: 67*

How did Cc1cc(C=O)c(C)n1-c1cccc(C(=O)O)c1 do in these assays?
Pol eta inh-1: 4µM*; PI5P4Ka inh: -5; Pol iota inh: 18µM*; Pol kappa inh-1: 79µM*; WRN inhibitor: -15%[11.6 µM]; POLB inh: 14µM*; Pol iota confirm: 34*; Pol eta inh-2: 21*

What do the screens show for `Cc1[nH]c2c(ccc3cccnc32)c1C`?
Pol eta inh-1: -18%; PI5P4Ka inh: 3; Pol iota inh: 65%; Pol kappa inh-1: -6%; WRN inhibitor: 2%; POLB inh: 1%

What do the screens show for `CCCCNC(=O)c1ccc(Cn2c(=S)[nH]c3c([nH]c4ccc(OC)cc43)c2=O)cc1`?
Pol eta inh-1: inconclusive; PI5P4Ka inh: -20; Pol iota inh: 12%; Pol kappa inh-1: -13%; WRN inhibitor: -30%; POLB inh: inconclusive

How did COc1ccc(CCC(=O)O)c(O)c1 do in these assays?
Pol eta inh-1: 32µM*; PI5P4Ka inh: -2; Pol iota inh: inconclusive; Pol kappa inh-1: 71µM*; WRN inhibitor: -13%; POLB inh: 40µM*; Pol iota confirm: 75*; Pol eta inh-2: 67*

How did O=C(O)CCCN1C(=O)/C(=C\c2ccc(-c3nc4ccccc4s3)o2)SC1=S do in these assays?
Pol eta inh-1: 16µM*; PI5P4Ka inh: -20; Pol iota inh: inconclusive; Pol kappa inh-1: inconclusive; WRN inhibitor: -35%[11.6 µM]; POLB inh: 16µM*; PGK validate: inconclusive; Pol eta inh-2: 34*

Results for [O-][n+]1c2ccccc2[n+]([O-])c2cc(O)ccc21 ?
Pol eta inh-1: 18µM*; PI5P4Ka inh: -54*; Pol iota inh: inconclusive; Pol kappa inh-1: inconclusive; WRN inhibitor: inconclusive; POLB inh: 22µM*; PGK validate: 33µM*; Pol iota confirm: inconclusive; Pol kappa inh-2: inconclusive; Pol eta inh-2: inconclusive

How did Cc1ccc2nccnc2c1 do in these assays?
Pol iota inh: -18%; Pol kappa inh-1: 8%

What do the screens show for `O=C(O)CCc1ccc(-c2ccc(F)cc2)n1Cc1ccco1`?
Pol eta inh-1: -10%; Pol iota inh: -15%; Pol kappa inh-1: -12%; WRN inhibitor: -17%; POLB inh: -24%

How did Cc1ccc(-c2ccc(=O)n(CC(=O)NCc3ccco3)n2)cc1 do in these assays?
Pol eta inh-1: -12%; Pol iota inh: 16%; Pol kappa inh-1: -3%; WRN inhibitor: -3%; POLB inh: 8%

How did O=C(CSc1nc2ccccc2c(=O)[nH]1)c1ccc(O)c(O)c1 do in these assays?
Pol eta inh-1: 2.5µM*; PI5P4Ka inh: -56*; Pol iota inh: 13µM*; Pol kappa inh-1: 20µM*; WRN inhibitor: 14µM*; POLB inh: 20µM*; PGK validate: inconclusive; Pol iota confirm: inconclusive; Pol kappa inh-2: 19*; Pol eta inh-2: 30*

How did CC(C)CCN1CCN(Cc2ccc3nsnc3c2)CC1CCO (stereo not given) do in these assays?
Pol eta inh-1: -2%; PI5P4Ka inh: -2; Pol iota inh: 25%; Pol kappa inh-1: -18%; WRN inhibitor: -10%; POLB inh: -1%; PGK validate: -8%

What do the screens show for `CCC(c1nc2ccccc2[nH]1)n1c(=O)c(-c2ccco2)nc2ccccc21` (stereo not given)?
PI5P4Ka inh: inconclusive; WRN inhibitor: 0%

Results for CC(C)Oc1ccc(C(=O)N(Cc2ccco2)c2ccccn2)cc1 ?
Pol eta inh-1: -15%; Pol iota inh: 11%; Pol kappa inh-1: 8%; POLB inh: 5%

Results for O=C(Cc1csc(N2CCOCC2)n1)N/N=C/c1ccc(O)c(O)c1O ?
Pol eta inh-1: inconclusive; PI5P4Ka inh: -60*; Pol iota inh: inconclusive; Pol kappa inh-1: inconclusive; WRN inhibitor: 22µM*; POLB inh: inconclusive; Pol iota confirm: 15*; Pol eta inh-2: 43*

How did Cc1cccc(N2CCN(C(=O)Nc3ccc(F)cc3)CC2C)c1 (stereo not given) do in these assays?
Pol eta inh-1: -9%; Pol iota inh: -1%; Pol kappa inh-1: -3%; POLB inh: 25%

Source: PubChem BioAssay
